In PubChem BioAssay AID488969 (Vanderbilt High Throughput Screening Facility, 2010):
The full ranking holds about 110,000 compounds; the median of “z-score” is about -0.1, and the highest 2% start at about 2. The list comes from a sample in which the highest values are over-represented; it also holds similar structures and randomly drawn compounds. The source made the active and inactive calls.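 How the source made its calls: active means z-score in the third read window above 3 or below -3; inactive means the rest.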

The compounds below were run against Metabotropic glutamate receptor 8 (Rattus norvegicus) (UniProt P70579) (assay: mGluR8 Gi/Go-coupled signaling modulation – cell-based, rat, thallium flux, HTS, primary screen (AID 488969)). Conditions: HEK293 rat mGluR8, GIRK (G protein-gated inwardly rectifying potassium channel) thallium flux, FluoZin2; at 10 µM; stronger effect = higher value; submaximal glutamate (EC20) added with thallium.
Chain of Metabotropic glutamate receptor 8 (Rattus norvegicus) (P70579 whole entry, looked up): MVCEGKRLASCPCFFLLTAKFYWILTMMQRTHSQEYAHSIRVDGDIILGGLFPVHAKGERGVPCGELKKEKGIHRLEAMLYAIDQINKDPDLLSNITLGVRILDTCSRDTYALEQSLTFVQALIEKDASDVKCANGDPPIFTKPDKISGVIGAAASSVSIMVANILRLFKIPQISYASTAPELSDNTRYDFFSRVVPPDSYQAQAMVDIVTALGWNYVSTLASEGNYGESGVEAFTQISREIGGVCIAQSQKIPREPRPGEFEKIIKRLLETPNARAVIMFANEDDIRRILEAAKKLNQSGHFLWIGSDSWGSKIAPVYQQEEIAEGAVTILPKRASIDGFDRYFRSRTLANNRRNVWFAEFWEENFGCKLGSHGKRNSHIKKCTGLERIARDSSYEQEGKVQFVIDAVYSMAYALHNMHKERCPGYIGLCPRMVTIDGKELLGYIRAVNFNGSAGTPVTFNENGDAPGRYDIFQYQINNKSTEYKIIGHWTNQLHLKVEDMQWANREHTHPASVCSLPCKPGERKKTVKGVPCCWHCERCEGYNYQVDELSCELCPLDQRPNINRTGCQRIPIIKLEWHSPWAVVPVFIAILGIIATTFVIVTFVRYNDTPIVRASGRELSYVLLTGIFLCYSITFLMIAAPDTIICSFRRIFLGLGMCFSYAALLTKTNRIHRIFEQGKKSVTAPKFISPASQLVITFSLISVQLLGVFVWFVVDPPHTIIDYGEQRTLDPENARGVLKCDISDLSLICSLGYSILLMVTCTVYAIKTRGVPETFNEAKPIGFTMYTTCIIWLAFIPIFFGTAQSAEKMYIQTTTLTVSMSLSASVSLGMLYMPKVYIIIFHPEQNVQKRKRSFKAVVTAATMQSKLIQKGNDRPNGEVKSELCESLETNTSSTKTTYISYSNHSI

With `N=c1n(CCN2CCCCC2)c2ccccc2n1CC(O)c1cccc(Br)c1` (stereo unspecified) as the compound, how does the z-score read?
The z-score was 0.566.

`O=C(Cc1ccccc1)Nc1ccc(N2CCOCC2)cc1N1CCOCC1` was tested. Which z-score did it give?
The z-score was -0.544.

`COc1ccc(OC)c(NC(=O)CSc2nc3c(c(=O)n(C)c(=O)n3C)n2C)c1` was tested. Which z-score did it give?
Its z-score is -1.15.

`COc1ccc(NC(=O)CN(c2ccc(C)cc2)S(=O)(=O)c2c(C)nn(C)c2C)cc1OC` was tested. Which z-score did it give?
Its z-score is -0.248.

For `O=C(NC(Nc1nc2ccccc2s1)(C(F)(F)F)C(F)(F)F)c1ccccc1`, which z-score is on record?
Its z-score is -0.124.

For `CCOC(=O)c1nnn(-c2nonc2N)c1-c1cccc2ccccc12`, which z-score is on record?
Its z-score is -1.66.

`COC(=O)c1ccc(N2CCN(S(=O)(=O)c3ccccc3)CC2)c([N+](=O)[O-])c1` was tested. Which z-score did it give?
The z-score was -0.111.

With `Cc1ccc(Cl)cc1NC(=S)NCc1cccn1C` as the compound, how does the z-score read?
Its z-score is 6.81 (active).

How did the z-score turn out when `CCN(CC)c1ccc(NC(=O)CSc2nc3ccccc3c(=O)[nH]2)cc1` was run?
The z-score was -0.106.

`Cc1ccc(C)c(N(CC(=O)NN=C2CCCCCCC2)S(C)(=O)=O)c1` was tested. Which z-score did it give?
The z-score was -0.202.

How did the z-score turn out when `Nc1nc(-c2cccnc2)nn1C(=O)COc1ccccc1` was run?
Its z-score is -0.135.

With `CC1(C)NC(=O)N(CCSc2ccc(Cl)cc2)C1=O` as the compound, how does the z-score read?
Its z-score is -0.257.

With `Cc1cc(=O)n(C)c(=O)n1CC(=O)N1CCCCCC1` as the compound, how does the z-score read?
The z-score was 0.975.

How did the z-score turn out when `COC(=O)c1ccccc1NC(=S)NC(=O)COc1ccccc1` was run?
Its z-score is 7.01 (active).

How did the z-score turn out when `COC(=O)CNc1nc(OC)nc(N(C)C)n1` was run?
Its z-score is 0.391.

Which z-score does the source give for `CSc1nnc(-c2cc3c(s2)-c2ccccc2CC3)o1` here?
The z-score was 0.0264.

With `Oc1oc(-c2cccc3ccccc23)nc1/C=N/c1nccs1` as the compound, how does the z-score read?
Its z-score is 7.77 (active).

For `Cc1cccnc1NC(=S)NC(=O)c1cncc(Br)c1`, which z-score is on record?
Its z-score is -0.14.

For `CCC(CC)c1nnc(NC(=O)Oc2ccccc2)s1`, which z-score is on record?
Its z-score is -0.366.

How did the z-score turn out when `Cc1ccc(S(=O)(=O)N(C)CCCC(=O)Nc2cccc3ccccc23)cc1` was run?
Its z-score is -0.456.

How did the z-score turn out when `COc1ccc(CC(=O)NCc2ccc3c(c2)OCO3)cc1` was run?
The z-score was -0.347.

Which z-score does the source give for `Cc1nn(CCc2n[nH]c(=S)n2C2CCCCC2)c(C)c1Br` here?
The z-score was -0.451.

For `COc1ccc(-n2cc(-c3ccccc3)[nH]c2=S)cc1`, which z-score is on record?
Its z-score is 11.4 (active).

Which z-score does the source give for `COC(=O)CC1COc2ccccc2N1C(=O)c1ccc(C(C)(C)C)cc1` (stereo unspecified) here?
Its z-score is -0.191.

How did the z-score turn out when `CCc1nc2cc(Cl)c(Cl)cc2[nH]1` was run?
Its z-score is 2.

`COC(=O)Cc1ccc(NC(=O)c2ccc(C(C)(C)C)cc2)cc1` was tested. Which z-score did it give?
Its z-score is -0.0938.

How did the z-score turn out when `CC1CCc2c(C(=O)Nc3ccc(OC(F)(F)F)cc3)csc2C1` (stereo unspecified) was run?
Its z-score is -0.225.

Which z-score does the source give for `CC(=O)c1cccc(N(CC(=O)Nc2ccc(F)cc2)S(C)(=O)=O)c1` here?
The z-score was 2.52.

How did the z-score turn out when `CCOc1ccc(C(F)(F)F)cc1NC(=O)COc1ccc(C(F)(F)F)cc1[N+](=O)[O-]` was run?
The z-score was -0.107.

How did the z-score turn out when `O=S(=O)(c1ccc(Oc2ccc(Cl)cc2)c(S(=O)(=O)N2CCCCC2)c1)N1CCCCC1` was run?
Its z-score is -0.278.

`CC1CCCN(C(=O)C2CCCN(S(=O)(=O)c3cccc4nsnc34)C2)C1` (stereo unspecified) was tested. Which z-score did it give?
The z-score was 0.195.

How did the z-score turn out when `CS(=O)(=O)N(CC(=O)N1CCN(c2ccccc2)CC1)c1cc(C(F)(F)F)ccc1Cl` was run?
Its z-score is -0.525.

How did the z-score turn out when `CC(=O)c1ccccc1NC(=O)COC(=O)c1ccccc1NC(=O)c1ccccc1` was run?
The z-score was 0.161.

`O=C(CCNC(=O)Cn1ccc2ccccc2c1=O)NCCc1ccccc1Cl` was tested. Which z-score did it give?
Its z-score is -0.0359.

With `COC(=O)Cc1c[nH]c2cccc(OCC(O)CN(Cc3ccccc3)C(C)C)c12` (stereo unspecified) as the compound, how does the z-score read?
The z-score was 0.637.

For `COc1ccc2nc(/N=C/c3c(C)[nH]n(-c4ccc(C)cc4)c3=O)sc2c1`, which z-score is on record?
The z-score was 9.39 (active).
